# Assay results: PubChem BioAssay (NCATS)
# Values without a mark were called inactive. Inconclusive results are not listed. Calls of active or inactive are those of the source. Unless noted, calls follow the shape of the dose curve; as a rule, active = well fitted curve in either direction with a large enough effect (not every such curve was filed as active); inconclusive = small, poorly fitted or top-dose-only effect, or another doubt; inactive = flat fitted curve, though single readings scatter.
# What was measured:
# [1] = target: Lysosomal acid glucosylceramidase (Homo sapiens) (UniProt P04062); assay: Glucocerebrosidase-p2 (AID 348; in the data active = potency below about 10 µM; also: potency is read from the fitted curve at half-maximal effect); conditions: purified GBA, blue fluorogenic substrate, 40 min
# Sequence of Lysosomal acid glucosylceramidase (Homo sapiens) (P04062 whole entry, looked up): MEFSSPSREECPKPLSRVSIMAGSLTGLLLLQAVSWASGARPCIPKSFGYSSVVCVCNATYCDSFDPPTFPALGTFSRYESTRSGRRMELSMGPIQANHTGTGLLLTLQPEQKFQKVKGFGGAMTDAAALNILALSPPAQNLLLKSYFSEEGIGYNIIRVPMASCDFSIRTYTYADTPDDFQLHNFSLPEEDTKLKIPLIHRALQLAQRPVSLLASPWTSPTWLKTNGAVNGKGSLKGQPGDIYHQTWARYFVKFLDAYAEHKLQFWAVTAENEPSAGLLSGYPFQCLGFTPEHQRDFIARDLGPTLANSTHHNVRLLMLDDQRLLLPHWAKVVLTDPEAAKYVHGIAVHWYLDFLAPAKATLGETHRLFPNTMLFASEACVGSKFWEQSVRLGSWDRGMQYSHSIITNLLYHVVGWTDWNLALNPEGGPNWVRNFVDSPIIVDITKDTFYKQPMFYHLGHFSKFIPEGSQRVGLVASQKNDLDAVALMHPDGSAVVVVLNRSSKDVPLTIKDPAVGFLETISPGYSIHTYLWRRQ
# Method in brief: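 Compounds titrated from 0.6 nM upwards against 0.2 nM enzyme in pH 5.9 citric acid/KH2PO4, taurocholate, tween-20; blue fluorogenic substrate 80 uM, 40 min room temperature, stopped and read Ex 365/Em 440 for AC50.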
# [2] = AP1 Signaling Pathway (AID 357); conditions: ME-180 AP-1-bla reporter, EGF-induced, beta-lactamase ratio, 5 h; at 7.69 µM (top of the series) unless noted; also: % is scaled to controls: 0 for no effect and ±100 for the full control effect
# Method in brief: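 AP-1-bla ME-180 cells with beta-lactamase reporter under AP-1 response element, stimulated with EC50 EGF; compounds titrated, 5 hours at 37 degrees Celsius. CCF4 read at 460/530 nm ratio; positive and negative modulators judged by AC50.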
# [3] = NFAT Signaling Pathway (AID 444); conditions: Jurkat NFAT-bla M1, carbachol, beta-lactamase ratio, 5 h; at 7.69 µM (top of the series) unless noted;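 also: carbachol stimulus at about its EC50 of 1 µM final; % is scaled to controls: 0 for no effect and ±100 for the full control effect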
# Method in brief: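 Read-out: CCF4 FRET ratio (460 nm/530 nm) after 1 h RT dye loading, used for %activity and AC50 from titration series. Cells: Jurkat NFAT-β-lactamase/M1 line, treated with compound plus 1 uM carbachol for 5 h, 37 °C.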
# [4] = Stat Signaling Pathway (AID 446); conditions: ME-180 (cervical carcinoma) SIE beta-lactamase reporter, IL-6 stimulated, 5 h; at 7.69 µM (top of the series) unless noted;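 also: ME-180 cervical cancer cells given 40 pM IL-6 alongside compound; SIE-controlled beta-lactamase reporter measured as 460/530 nm FRET emission ratio; % is scaled to controls: 0 for no effect and ±100 for the full control effect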
# Method in brief: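 IL-6/STAT signaling read in ME-180 cells via an SIE beta-lactamase reporter. Stimulus was 40 pM IL-6 (its AC50) for 5 hrs, so both activation and inhibition register.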
# [5] = target: Glucocorticoid receptor (Homo sapiens) (UniProt P04150); assay: GR-GFP Redistribution (AID 450;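 active = compounds whose dose series gives a full or clear partial fitted curve of increased nuclear translocation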; also: potency is read from the fitted curve at half-maximal effect); conditions: U2OS GR-GFP nuclear translocation, laser cytometry, 2 h
# Sequence of Glucocorticoid receptor (Homo sapiens) (P04150 whole entry, looked up, the tested form may be a part): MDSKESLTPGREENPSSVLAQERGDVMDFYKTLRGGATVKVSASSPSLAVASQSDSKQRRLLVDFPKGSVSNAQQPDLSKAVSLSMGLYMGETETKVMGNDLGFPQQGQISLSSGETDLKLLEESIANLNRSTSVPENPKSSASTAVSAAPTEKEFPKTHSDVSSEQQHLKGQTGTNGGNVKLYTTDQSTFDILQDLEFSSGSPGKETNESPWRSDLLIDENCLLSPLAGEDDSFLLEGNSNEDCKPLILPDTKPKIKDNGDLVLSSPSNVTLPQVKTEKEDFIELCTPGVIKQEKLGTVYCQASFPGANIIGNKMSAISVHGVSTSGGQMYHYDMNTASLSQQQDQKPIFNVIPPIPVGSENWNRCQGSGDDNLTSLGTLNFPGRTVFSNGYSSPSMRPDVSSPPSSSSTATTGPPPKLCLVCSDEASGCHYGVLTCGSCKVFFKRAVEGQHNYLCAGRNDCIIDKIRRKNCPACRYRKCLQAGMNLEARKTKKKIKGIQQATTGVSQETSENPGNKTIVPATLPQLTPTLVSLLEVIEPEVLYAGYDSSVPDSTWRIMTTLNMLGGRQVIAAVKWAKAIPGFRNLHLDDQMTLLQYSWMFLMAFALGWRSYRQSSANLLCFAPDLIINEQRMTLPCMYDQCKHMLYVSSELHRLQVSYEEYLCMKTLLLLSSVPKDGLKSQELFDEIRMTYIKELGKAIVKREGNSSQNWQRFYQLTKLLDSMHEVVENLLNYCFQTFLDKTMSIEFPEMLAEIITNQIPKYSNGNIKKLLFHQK
# [6] = target: Glucocorticoid receptor (Homo sapiens) (UniProt P04150); assay: GR-EFC Redistribution (AID 451; calls by dose curve; also: potency is read from the fitted curve at half-maximal effect); conditions: CHO-K1 GR-EFC translocation, beta-gal luminescence, 2 h
# Method in brief: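 Translocation of GR-ED fusion to nuclear EA restores b-gal, read by luminescence after 1 h room-temperature detection. Engineered CHO-K1 biosensor cells, 1,000/well, exposed 2 h at 37 C to titrations up to 46 uM final.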
# [7] = target: Mitogen-activated protein kinase 10 (Mus musculus) (UniProt Q61831); assay: JNK3 AlphaScreen Assay (AID 530); conditions: JNK3 lysate, c-Jun phosphorylation; series mostly up to 57.1 µM;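 also: kinase came from lysate of stimulated human HepG2 cells; signal reports phosphorylation of biotinylated GST-cJun 1-79 at Ser73 with 10 µM ATP; % is scaled to controls: 0 for no effect and ±100 for the full control effect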
# Method in brief: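 Room-temperature AlphaScreen kinase assay; pre-activated HepG2 lysate as JNK3 source, biotin-GST-cJun(1-79) substrate, 10 uM ATP, compound 15 min preincubation.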
# [8] = target: 3',5'-cyclic-AMP phosphodiesterase 4B (Homo sapiens) (UniProt Q07343); assay: qHTS Assay for Inhibitors of PDE-IV (AID 607; active = well fitted activation curve with a large enough effect in the main read-out, with a control signal flat, not every such curve was filed as active; also: % of control where 0% means no effect); conditions: HEK293 ACTOne CNG channel cells, membrane potential fluorescence; series mostly up to 22.9 µM
# Sequence of 3',5'-cyclic-AMP phosphodiesterase 4B (Homo sapiens) (Q07343 whole entry, looked up): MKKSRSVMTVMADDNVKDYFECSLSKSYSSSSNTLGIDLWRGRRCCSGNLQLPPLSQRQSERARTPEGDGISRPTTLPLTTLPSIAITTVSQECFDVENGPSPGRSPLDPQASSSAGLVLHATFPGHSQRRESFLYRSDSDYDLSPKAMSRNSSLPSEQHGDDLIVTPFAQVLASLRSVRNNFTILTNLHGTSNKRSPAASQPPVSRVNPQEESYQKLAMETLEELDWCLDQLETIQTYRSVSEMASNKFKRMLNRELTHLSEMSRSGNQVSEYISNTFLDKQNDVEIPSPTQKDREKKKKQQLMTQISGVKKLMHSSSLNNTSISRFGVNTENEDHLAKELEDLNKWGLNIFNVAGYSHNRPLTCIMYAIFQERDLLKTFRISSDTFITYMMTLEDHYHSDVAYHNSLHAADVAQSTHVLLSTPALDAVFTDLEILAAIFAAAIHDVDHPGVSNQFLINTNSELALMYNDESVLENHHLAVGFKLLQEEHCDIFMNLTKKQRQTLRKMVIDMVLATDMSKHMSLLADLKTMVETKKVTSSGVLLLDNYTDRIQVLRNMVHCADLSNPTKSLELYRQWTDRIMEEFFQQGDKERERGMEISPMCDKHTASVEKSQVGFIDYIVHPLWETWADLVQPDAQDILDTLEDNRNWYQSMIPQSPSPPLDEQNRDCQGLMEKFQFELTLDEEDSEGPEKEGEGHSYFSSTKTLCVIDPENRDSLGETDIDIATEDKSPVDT
# Method in brief: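 Live HEK293 cells with a modified cyclic nucleotide-gated (CNG) channel report intracellular cAMP via membrane-potential dye fluorescence (ex 535/em 590 nm). Endogenous PDE-IV was targeted. Compounds were tested at up to 22.9 uM final; RO 20-1724 100 uM served as control.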
# [9] = target: Cytochrome P450 3A4 (Homo sapiens) (UniProt P08684); assay: qHTS Assay for Activators of Cytochrome P450 3A4 (AID 885; active = well fitted curve in the direction sought with a large enough effect; an effect the other way counts as inactive or inconclusive; also: nearly all actives have a fitted effect of over 65% in size); conditions: recombinant CYP3A4, Luciferin-PPXE luminescence, 60 min; series mostly up to 57.1 µM
# Sequence of Cytochrome P450 3A4 (Homo sapiens) (P08684 whole entry, looked up): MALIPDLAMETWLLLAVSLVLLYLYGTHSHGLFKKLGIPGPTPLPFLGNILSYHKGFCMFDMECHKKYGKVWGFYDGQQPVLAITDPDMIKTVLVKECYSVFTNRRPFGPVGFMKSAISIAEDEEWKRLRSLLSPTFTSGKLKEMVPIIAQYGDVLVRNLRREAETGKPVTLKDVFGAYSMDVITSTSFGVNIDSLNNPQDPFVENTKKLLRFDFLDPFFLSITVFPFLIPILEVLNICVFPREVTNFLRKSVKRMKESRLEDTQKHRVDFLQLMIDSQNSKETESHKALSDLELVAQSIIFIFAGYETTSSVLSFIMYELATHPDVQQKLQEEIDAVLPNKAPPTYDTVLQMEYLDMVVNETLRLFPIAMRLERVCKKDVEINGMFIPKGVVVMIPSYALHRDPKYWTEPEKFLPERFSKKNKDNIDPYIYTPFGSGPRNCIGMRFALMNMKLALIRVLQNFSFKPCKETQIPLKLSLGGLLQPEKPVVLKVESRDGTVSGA
# Method in brief: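 Quantitative HTS format: compounds preincubated with 20nM human CYP3A4 and Luciferin-PPXE substrate at KM, reaction started by NADPH regeneration, stopped after 60 min, luciferase luminescence read 20 min later.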
# [10] = target: Cytochrome P450 2D6 (Homo sapiens) (UniProt P10635); assay: qHTS Assay for Inhibitors and Substrates of Cytochrome P450 2D6 (AID 891; active = well fitted curve in the direction sought with a large enough effect; an effect the other way counts as inactive or inconclusive; also: nearly all actives have a fitted effect of over 60% in size; also: potency is read from the fitted curve at half-maximal effect); conditions: recombinant CYP2D6, luciferin-ME EGE luminescence; series mostly up to 11.4 µM
# Sequence of Cytochrome P450 2D6 (Homo sapiens) (P10635 whole entry, looked up): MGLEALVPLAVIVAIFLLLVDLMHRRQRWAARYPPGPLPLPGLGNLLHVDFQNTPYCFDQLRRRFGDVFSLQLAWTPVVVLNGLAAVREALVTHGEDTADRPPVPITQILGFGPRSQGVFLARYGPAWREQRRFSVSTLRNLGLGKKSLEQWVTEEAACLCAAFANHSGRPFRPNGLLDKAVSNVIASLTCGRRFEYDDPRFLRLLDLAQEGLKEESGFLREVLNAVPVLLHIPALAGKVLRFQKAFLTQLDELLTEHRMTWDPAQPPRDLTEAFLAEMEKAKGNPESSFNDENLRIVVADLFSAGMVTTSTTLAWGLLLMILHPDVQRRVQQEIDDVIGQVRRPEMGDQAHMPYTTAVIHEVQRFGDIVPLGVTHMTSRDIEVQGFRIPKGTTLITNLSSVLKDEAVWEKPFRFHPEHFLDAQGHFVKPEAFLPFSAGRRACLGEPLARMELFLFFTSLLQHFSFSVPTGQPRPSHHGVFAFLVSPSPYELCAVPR
# Method in brief: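 Human CYP2D6 (5 nM) with 30 uM Luciferin-ME EGE (at Km) in 100 mM KPO4, compound preincubated 10 min, then NADPH regeneration system for 60 min at room temperature. Luciferin read by luminescence; normalized to 1.43 uM quinidine.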
# [11] = target: Cytochrome P450 1A2 (Homo sapiens) (UniProt P05177); assay: p450-cyp1a2 (AID 410; calls by dose curve; also: potency is read from the fitted curve at half-maximal effect); conditions: recombinant CYP1A2, luciferin-ME demethylation, luminescence; series mostly up to 11.4 µM
# Sequence of Cytochrome P450 1A2 (Homo sapiens) (P05177 whole entry, looked up): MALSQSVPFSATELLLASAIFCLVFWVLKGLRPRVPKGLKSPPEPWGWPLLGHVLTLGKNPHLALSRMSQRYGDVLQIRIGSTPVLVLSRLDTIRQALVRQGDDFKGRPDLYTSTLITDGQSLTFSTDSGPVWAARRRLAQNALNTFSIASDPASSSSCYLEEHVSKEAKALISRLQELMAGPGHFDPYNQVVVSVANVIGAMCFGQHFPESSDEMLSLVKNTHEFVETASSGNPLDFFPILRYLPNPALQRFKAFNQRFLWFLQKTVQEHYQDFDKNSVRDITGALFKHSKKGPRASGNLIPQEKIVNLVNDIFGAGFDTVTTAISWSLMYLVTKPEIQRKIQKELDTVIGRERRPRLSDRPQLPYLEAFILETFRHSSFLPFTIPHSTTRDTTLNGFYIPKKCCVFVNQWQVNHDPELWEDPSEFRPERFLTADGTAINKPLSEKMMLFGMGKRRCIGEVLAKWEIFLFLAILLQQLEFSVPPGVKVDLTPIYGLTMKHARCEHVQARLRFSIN
# Method in brief: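 Inhibition was calculated relative to 57 uM furafylline (full inhibition). The reaction used human CYP1A2 at 20nM with Luciferin-ME at its Km, 100uM, driven by an NADPH-regenerating system for 60 min at room temperature.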
SMILES,Potency [1] [µM],"activity change, negative = inhibition [2] [%]","activity change, negative = inhibition [3] [%]","activity, negative = inhibition [4] [%]",Potency [5] [µM],Potency [6] [µM],"activity change, negative = inhibition [7]",outcome [8],"activity change, positive = activation [9]",Potency [10],Potency [11]
c1cc(CCN2CCCCC2)ccn1,> 11.4,1.53,7.13,6.27,> 46,> 9.22,1.02% [at 11.4 µM],inactive,-36% [at 11.4 µM],,
S=P(C1CCCCC1)(C1CCCCC1)[C@H](c1cccnc1)N1CCCC1,> 11.4,10.9,5.74,-1.57,> 46,> 9.22,0.158% [at 11.4 µM],inactive,-61.4% [at 11.4 µM],,
N#CS.N=C=S.N=C=S.[Cu].[NH2-].[NH2-].[NH2-].[NH2-].c1ccc2ncccc2c1,> 11.4,-1.15,0.5,-4.61,> 46,> 9.22,0.42% [at 11.4 µM],inactive,,,
CN(C)CCCNc1c2c(nc3ccc(Cl)cc13)CCCC2,> 11.4,-1.02,-26.1,10,> 46,> 9.22,,inactive,,,
CCOC(=O)c1ccc2[nH]c(-c3ccc(S(=O)(=O)F)cc3)cc(=O)c2c1,> 11.4,-7.65,25.8,-0.749,> 46,> 9.22,3.3% [at 11.4 µM],,,,
NC1(P(=O)(O)O)CCCCC1,> 11.4,11.8,-8.61,4.3,> 46,> 9.22,5.68% [at 11.4 µM],inactive,,,
CCNC(C)(C)[C@@H](SS)c1ccc(Br)cc1,> 11.4,5.96,11.8,-1.19,> 46,> 9.22,-0.59% [at 11.4 µM],inactive,-31.2% [at 11.4 µM],2 µM (active),
CCN=C=NCCCN(C)C,> 11.4,5.33,4.76,2.84,> 46,> 9.22,-0.714% [at 11.4 µM],,,inactive,
CN(C)[C@@H]1C(=O)C(C(N)=O)=C(O)[C@]2(O)C(=O)C3=C(O)c4c(O)cccc4[C@](C)(O)[C@H]3C[C@@H]12,> 11.4,-8.78,15.2,-10.5,> 46,> 9.22,-5.55% [at 11.4 µM],inactive,,,
CC(C)CNCCc1ccccn1,> 11.4,11.4,10.3,0.662,> 46,,,inactive,,,
COc1cccc2c1C(=O)c1c(O)c3c(c(O)c1C2=O)C[C@](O)(/C(C)=N\O)C[C@@H]3O[C@H]1C[C@H](N)[C@@H](O)[C@H](C)O1,> 11.4,26.1,-24.2,,> 46,> 9.22,-16.4% [at 11.4 µM],inactive,,,
Cc1ccc(S(=O)(=O)O[C@H]2CN3CCC2CC3)cc1,> 11.4,10.6,,-1.72,> 46,> 9.22,,inactive,,,
CN(C)CCC(C#N)(c1ccccc1)c1ccccc1,> 11.4,6.93,,6.64,> 46,> 9.22,2.05% [at 11.4 µM],inactive,,,
Cc1ccc(NC(=[OH+])c2cc3ccccc3cc2O)c(C)c1.Cc1ccc(NC(=[OH+])c2cc3ccccc3cc2O)c(C)c1.[Ni],> 11.4,,,,> 46,> 9.22,1.02% [at 11.4 µM],inactive,,,0.251 µM (active)
COc1ccc(C[C@@H](N)c2ccc(OC)cc2)cc1,> 11.4,-1.85,3.98,-0.344,> 46,,3.37% [at 11.4 µM],inactive,,0.631 µM (active),
